# High-throughput results: PubChem, several laboratories
# CHOP inhibitor: inhibitors of CHOP promoter induction, primary screen, cell-based, unfolded protein response, luciferase reporter | CHO-K1 CHOP-promoter luciferase, tunicamycin-induced, 15-18 h | inhibition, % at 10 µM | hit rate 3.8% among 220,000 | AID 2732, 2010;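 active = compounds that reduced the stress-induced luciferase reporter signal by more than about 70% of percent inhibition, limit read from the data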
# S1P4 antag: S1P4 receptor antagonists, primary screen, cell-based | Sphingosine 1-phosphate receptor 4 (Homo sapiens), O95977 | S1P4-expressing cells, antagonist mode, reporter read-out | inhibition, % at 4.98 µM | hit rate 0.26% among 220,000 | AID 1510, 2009; in the data active = inhibition above about 29%
# Target sequence (O95977 whole entry, looked up): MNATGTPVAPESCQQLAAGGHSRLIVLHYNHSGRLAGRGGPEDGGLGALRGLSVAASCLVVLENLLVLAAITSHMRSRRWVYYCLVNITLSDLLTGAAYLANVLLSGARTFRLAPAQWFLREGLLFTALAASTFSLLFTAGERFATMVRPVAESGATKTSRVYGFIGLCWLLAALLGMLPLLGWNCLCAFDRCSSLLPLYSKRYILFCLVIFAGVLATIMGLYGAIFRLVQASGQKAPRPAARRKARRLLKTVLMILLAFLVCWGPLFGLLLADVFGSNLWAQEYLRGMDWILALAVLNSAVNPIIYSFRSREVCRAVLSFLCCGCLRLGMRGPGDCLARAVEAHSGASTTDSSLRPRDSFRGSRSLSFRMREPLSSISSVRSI
# Hsp70 act: Hsp70 transcriptional activators, primary screen, cell-based, HeLa, Hsp70 promoter luciferase, luminescence, 10 µM | hit rate 0.04% among 200,000 | HeLa Hsp70 promoter luciferase reporter; scaled: vehicle 0, proteasome-inhibitor control 100% | activation, % at 10 µM;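 active = activation above the mean across all tested compounds plus 3 SD, cutoff set per campaign, cut at about 5.5% in these data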
# S1P4 agonist: S1P4 receptor agonists, primary screen, cell-based; Sphingosine 1-phosphate receptor 4 (Homo sapiens), O95977; S1P4-expressing cell line, agonist reporter assay; activation, % at 4.98 µM; hit rate 0.35% among 220,000; AID 1509, 2009; in the data active = activation above about 11%
# Hits are given with their value; 0 = inactive; - = no result given. Sampled rows, rich in hits. Any-hit rate of the full collection: about 4.2%.
SMILES,CHOP inhibitor,S1P4 antag,Hsp70 act,S1P4 agonist
COC(=O)c1c(NC(=O)COC(=O)CNC(=O)C2CCCCC2)sc(C)c1C,77.8,0,0,0
COc1ccc2nc(SCC(=O)Nc3ccc4c(c3)OCCO4)[nH]c2c1,76.5,0,0,0
O=C(Cc1ccccc1)Nc1ccccc1N1CCCC1,0,0,0,0
O=C(c1cccc(F)c1)N1CCN(C(=O)c2cc(-c3ccc(Cl)cc3Cl)on2)CC1,74.4,0,0,0
O=C(C1CC2CCC1C2)N1CCN(Cc2ccc3c(c2)OCO3)CC1 (stereo unspecified),0,0,0,0
CCOC(=O)Cc1csc(NC(=O)Nc2cccc(Cl)c2)n1,0,0,0,0
O=C(N/N=C/c1cc(Cl)cc([N+](=O)[O-])c1O)c1cc(-c2ccccn2)nc2ccccc12,0,0,-,0
CCOc1cc(/C=N/NC(N)=S)cc(Br)c1OCc1ccccc1C,86,0,0,0
C=CCN(CC=C)CCOc1cccc(Oc2ccccc2)c1,87,0,0,0
COCC(=O)Nc1cc([N+](=O)[O-])ccc1C,0,0,0,0
O=C(C1CCCN1S(=O)(=O)c1ccc(Cl)cc1)N1CCOCC1 (stereo unspecified),73.8,0,0,0
Cc1cc(NC(=O)/C(C#N)=C/c2ccc(-c3ccc(SC(F)F)cc3)o2)n(-c2ccccc2)n1,0,0,0,0
CCOC(=O)C(=CNc1ncccc1C)C(=O)OCC,0,0,0,0
CCOC(=O)C1=C(C)NC(SCC(=O)Nc2nc(C)cs2)=C(C#N)C1c1cccs1 (stereo unspecified),74.5,0,0,0
Nc1nc(Cl)cc(N2CCC(c3cc(-c4ccc(Cl)cc4)n[nH]3)CC2)n1,0,0,0,0
COC(=O)c1ccc2c(=O)n(Cc3ccco3)c(SCC(=O)Nc3cc(C)on3)nc2c1,90.7,0,0,0
O=C(N/N=C/c1cc([N+](=O)[O-])ccc1O)c1cccc2cc[nH]c12,0,0,-,0
Cc1ccccc1Cn1c(=O)n(-c2ccccc2)c(=O)c2ccc(C(=O)NCc3ccco3)cc21,81.1,0,0,0
O=C(Nc1ccc(Cl)cc1)Nc1nc(-c2sccc2Br)cs1,0,0,0,0
Cc1cc(C)c(C#N)c(N2CCN(CCOc3ccc(Cl)cc3)CC2)n1,75,0,0,0
COc1ccc(N2CCCn3c2nc2c3c(=O)n(Cc3ccccc3F)c(=O)n2C)c(OC)c1,0,0,0,0
COc1ccccc1/C=C/C=N/n1c(C2CCCCC2)n[nH]c1=S,93.5,0,0,0
Cc1ccc(C)c(NC(=O)CSc2nnc(-c3n[nH]c4ccccc34)o2)c1,0,0,0,0
Cc1c(Cl)cccc1N/C(=N/S(=O)(=O)c1cccs1)c1ccccc1,0,0,0,0
C=CCn1c(SCc2nc3ccccc3c(=O)[nH]2)nnc1-c1cc2cc(Cl)ccc2o1,82.5,0,0,0
SMILES,CHOP inhibitor,S1P4 antag,Hsp70 act,S1P4 agonist
Cc1cc(/C=C(\C#N)C(=O)NC2CCCCCC2)c(C)[nH]1,0,0,0,0
Clc1ccccc1OCCn1cnc2ccccc21,0,0,0,0
COc1ccc(OCC(=O)Nc2sc3c(c2C(=O)NCC2CCCO2)CCC3)cc1 (stereo unspecified),0,0,0,0
CC1(c2ccc3noc(-c4cccc(F)c4)c3c2)OCCO1,0,0,0,0
CCOC(=O)c1sc(NC(=O)c2cc(-c3ccccc3C)nc3ccccc23)c(C#N)c1C,71.8,0,0,0
O=C(Nc1cc(C(F)(F)F)ccc1Cl)C1CCN(c2nnc(-n3cccc3)s2)CC1,83,0,0,0
Cc1cc(N2CCN(C(=O)c3ccco3)CC2)n2nc(-c3cccc(Cl)c3)cc2n1,96,0,0,0
COc1cccc(S(=O)(=O)NCc2ccc(C(=O)Nc3ccc(Cl)cc3)cc2)c1,0,0,0,0
Cn1cccc1C(=O)OCc1cc(Cl)cc2c1OCOC2,73,0,0,0
COc1ccc(/C=N/Nc2cc(C)nc(NS(=O)(=O)c3ccc(C)cc3)n2)cc1,0,0,0,0
CC1CCN(c2nc3c(c(=O)n(C)c(=O)n3C)n2CCSc2nc3ccccc3s2)CC1,76.1,0,0,0
CC(=O)n1cc(C2C(=O)CCCC2=O)c2ccccc21,0,0,0,0
CC(/C=N/NC(=O)c1cc(C(C)(C)C)[nH]n1)=C\c1ccccc1,76,0,0,0
COCCCn1c(=N)c(C(=O)NCc2ccc3c(c2)OCO3)cc2c(=O)n3ccccc3nc21,0,0,0,0
